Coupling enz = inhibits coupling enzyme system, counter-screen for aldolase hits; coupling enzyme system counterscreen, AmpLite Red fluorescence; activity change, negative = inhibition, % at 58.2 µM, hits read low; hit rate 0.67% among 290,000; AID 2472; in the data active = activity change below about -30%
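Final compound at 57.5 uM, incubated 10 min at RT with coupling enzyme reagent (glyceraldehyde-3-phosphate), then 20 min with substrate and AmpLite Red detection. Fluorescence read at 525/598 nm; tests interference with the coupling assay, not aldolase inhibition.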
Tau fibril FP = inhibitors of human tau fibril formation; P10636; K18 P301L tau heparin fibrillization, Alexa594 FP, 6 h; Potency, µM (titrated, usually from 57.7 µM), for inactives: top-dose activity, negative = inhibition, actives largely listed as inhibitors; hit rate 0.39% among 280,000; AID 1468; note: potency is the fitted concentration of half-maximal effect; nearly all actives have a fitted effect of over 55% in size
Target sequence (P10636 561-689 P618L limits assumed): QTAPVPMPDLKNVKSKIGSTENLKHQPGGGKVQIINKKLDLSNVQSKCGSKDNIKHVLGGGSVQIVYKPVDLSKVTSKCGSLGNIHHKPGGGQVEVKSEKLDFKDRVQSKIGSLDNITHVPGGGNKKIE
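Read-out: fluorescence polarization of Alexa 594-labeled tau (0.24 uM), 555 nm excitation, 632 nm emission. Mixtures held 15 uM unlabeled K18 P301L, compound and 20 uM heparin, pH 7 acetate buffer, incubated 6 hr at 37 C.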
JMJD2E inh = JMJD2E (human) inhibition; B2RXH2; JMJD2E catalytic domain, FDH-coupled NADH fluorescence (FDH is formaldehyde dehydrogenase); Potency, µM (titrated, usually from 57.1 µM), without a hit: top-dose activity change, negative = inhibition, most hits filed as inhibitors; hit rate 1.6% among 230,000; active = well fitted inhibition curve with a large enough effect, not every such curve was filed as active; inconclusive = small, poorly fitted or top-dose-only effect, or another doubt; inactive = no such curve, though single readings can be large or run the other way;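 note: potency is the fitted concentration of half-maximal effect; 0% = wells with enzyme and -100% = buffer wells without enzyme; nearly all actives have a fitted effect of over 50% in size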
Target sequence (B2RXH2 1-337 limits assumed): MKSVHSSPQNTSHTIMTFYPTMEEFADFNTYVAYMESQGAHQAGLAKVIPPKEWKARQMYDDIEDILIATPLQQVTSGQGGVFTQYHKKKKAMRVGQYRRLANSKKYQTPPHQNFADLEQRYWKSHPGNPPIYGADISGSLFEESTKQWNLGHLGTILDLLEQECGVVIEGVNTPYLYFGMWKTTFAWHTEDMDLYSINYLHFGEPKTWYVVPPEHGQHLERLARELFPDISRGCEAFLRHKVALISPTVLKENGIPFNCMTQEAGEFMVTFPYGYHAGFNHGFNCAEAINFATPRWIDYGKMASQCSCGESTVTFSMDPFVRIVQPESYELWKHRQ
Tau fluor counter = counter-screen for tau fibril formation inhibitors. tau K18 P301L Alexa594 fluorescence, heparin fibrillization. Potency, µM (doses to about 57.7 µM), for the others: at the highest dose activity change, negative = decrease. hit rate 0.93% among 280,000. AID 1463; note: potency is the fitted concentration of half-maximal effect; nearly all actives have a fitted effect of over 55% in size
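Human tau K18 P301L (15 uM unlabeled, 0.24 uM Alexa 594-labeled) in 100 mM sodium acetate pH 7 with 20 uM heparin, 6 hr at 37 C. ThT 30 uM added, 1 hr ambient; Alexa 594 FP and total fluorescence read at 555/632 nm.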
Sfp inh = Sfp phosphopantetheinyl transferase inhibition; Potency, µM, inactives show largest response in the series, negative = inhibition, hits mostly inhibitors; Q9F4F7; hit rate 3.5% among 310,000; Biochemical Sfp PPTase activity, qHTS;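 note: the enzyme is Sfp with the accession as filed and its product quenches rhodamine fluorescence; potency is the fitted concentration of half-maximal effect; 0% = enzyme reaction without inhibitor and -100% = no enzyme wells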
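Fluorescence-quenching assay: 15 nM Sfp-PPTase preincubated 15 min at room temperature with compound, then 5 uM rhodamine-CoA and 12.5 uM BHQ-2-labelled YbbR peptide added. Fluorescence (ex 525/em 598 nm) read at start and after 30 min; difference gives rate.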
Tau ThT inhib = inhibitors of human tau fibril formation, thioflavin T binding; AID 1460; hit rate 2.1% among 270,000; Potency, µM (series often up to 57.4 µM), for the others: at the highest dose activity, negative = inhibition, hits mostly inhibitors; P10636; recombinant tau K18 P301L (four-repeat tau fragment), heparin-induced fibrillization, ThT fluorescence; note: potency is the fitted concentration of half-maximal effect; nearly all actives have a fitted effect of over 55% in size
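Tau K18 P301L fragment (15 uM unlabeled plus 0.24 uM Alexa 594-labeled) in 100 mM sodium acetate pH 7 with compound, fibrillization induced by 20 uM heparin for 6 hr at 37 C. Thioflavin T (30 uM) added, fluorescence read after 1 hr (ex 450, em 510 nm).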
* marks the source's active call; other numbers are inactive results; ? = inconclusive; . = no result given; [ ] = remark or other dose. A selection: hits, their analogues and other compounds. The true share with any hit is near 5.3%. Unless noted, calls come from the whole dose curve; as a rule, active = well fitted curve in the direction sought with a large enough effect; inconclusive = small, poorly fitted or top-dose-only effect, or another doubt; inactive = no such curve, though single readings can be large; an effect the other way counts as inactive or inconclusive. Unless noted, % is set by controls: 0 for no effect and ±100 for the full control effect.

SMILES	Coupling enz	Tau fibril FP	JMJD2E inh	Tau fluor counter	Sfp inh	Tau ThT inhib
O=[N+]([O-])c1ccc(NC(=S)NCCc2ccc(F)cc2)cc1	-1	?	5%	14µM*[quencher]	?	?
O=[N+]([O-])c1ccc(NNS(=O)(=O)c2cc(Cl)ccc2Cl)nc1	.	.	.	.	35µM*	.
O=Cc1ccc(O)c2ncccc12	-3	1%	3.2µM*	-5%	25%	-16%
COC(=O)C1=C(C(=O)OC)SC(=C2C(=S)C(C)(C)N(C(=O)C(C)C)c3ccccc32)S1	-1	?	-11%	?	?	1µM*
O=C(CNc1cccc2ccccc12)N/N=C/C=C/c1ccco1	-5	10%	-9%	16µM*[quencher]	-12%	?
CCC(C)NC(=O)c1ccccc1NC(=O)C1CCN(S(=O)(=O)Cc2ccccc2)CC1 (centres undefined)	.	1%	.	-4%	.	-6%
CC(=O)OC[C@@H]1O[C@H](CCO/N=C\[C@@H](C)[C@H](OCc2ccccc2)C(C)C)C=C[C@@H]1OC(C)=O	-2	0%[11.6 µM]	.	-10%[11.6 µM]	5%	-7%[11.5 µM]
Nc1nc2c(s1)COc1ccccc1-2	-1	-5%	?	-10%	16µM*	-17%
Cc1cccc(NC(=S)NNC(=O)c2nn(C)cc2Cl)c1	0	-1%	32µM*	-6%	10%	-22%
CCCn1c(C)nc2c(Nc3ccccc3)nc(C)nc21	-1	-11%	-4%	-8%	15%	-3%
O=C1C(NS(=O)(=O)c2cccs2)=C(N2CCOCC2)C(=O)c2ccccc21	-24	?	-28%	?	1%	16µM*
O=C(CSC1=Nc2ccccc2C2=NC(Cc3ccccc3)C(=O)N12)Nc1cccc(Cl)c1 (centres undefined)	.	-19%	.	?	.	3%
Cc1ccc(N2C(=O)CC(Sc3ccccc3C(=O)O)C2=O)cc1C (centres undefined)	2	-2%	-12%	-1%	50µM*	-15%
COc1ccc(NC(=O)Cn2c(=O)n(-c3cccc(C)c3)c(=O)c3c2c2cc(C)ccc2n3C)cc1OC	.	-11%	.	-26%	.	-18%
COCCn1c(=O)c(-c2cc(F)cc(F)c2)nc2cnc(OC)nc21	-2	.	.	.	13%	.
CCOCC	0	.	.	.	4%	.
CN(C)/C=C1\C(=O)N(c2ccc([N+](=O)[O-])cc2)N=C1c1ccccc1	0	?	-6%	?	-8%	18µM*
CCOC(=O)c1ccc(NC(=O)Cn2nc(SC)c(S(=O)(=O)c3ccc(Cl)cc3)c2N)cc1	.	13µM*	.	?	.	-7%
Cc1ccc(N2CC(NC(=O)c3ccccc3C(F)(F)F)CC2=O)cc1C (centres undefined)	.	-9%	.	-10%	.	-11%
O=C1C(Cl)=C(Nc2ccc3cn[nH]c3c2)C(=O)c2ccccc21	-36*	7.9µM*	10µM*	1.4µM*[quencher]	8.9µM*	1.8µM*
COc1ccc(-c2nc3c(c4c2C[C@H](c2ccccc2)OC4)CN(S(=O)(=O)c2ccc(C)cc2)CC3)c(C)c1	2	0%[11.6 µM]	9%[11.4 µM]	6%[11.6 µM]	-3%	8%[11.5 µM]
C=CCOn1c(=O)c(-c2cc3ccccc3o2)[n+]([O-])c2ccccc21	0	0%	-2%	-13%	5%	-19%
COc1cc(/C=C2/C(=O)c3cccc([N+](=O)[O-])c3C2=O)c(Br)cc1O	-9	?	-25%	?	20µM*	13µM*
Cc1cc[n+](-c2nc3ccccc3nc2C(=C=[N-])C#N)cc1	-41*	-6%	3%	-4%	-29%	-10%
CC(C)C[C@@H](CC(=O)N[C@@H](CCC(=O)O)CC(=O)O)NC(=O)[C@@H]1CCCC[C@H]1NC(=O)C[C@@H](NC(=O)C[C@H](CO)NC(=O)[C@@H]1CNCC[C@H]1N)C(C)C	1	-5%	4%	-14%	-13%	-12%
SMILES	Coupling enz	Tau fibril FP	JMJD2E inh	Tau fluor counter	Sfp inh	Tau ThT inhib
CCOC(=O)Cn1nnnc1CN(Cc1ccc(OC)cc1)Cc1cc2cc(C)ccc2[nH]c1=O	1	15%	-14%	-8%	71µM*	-11%
Oc1c(Br)cc(Br)cc1CNc1ccccn1	-7	?	4%	?	8%	-17%
O=C(NCc1ccco1)/C(=C\c1ccco1)NC(=O)c1ccc(Br)o1	-15	-6%	-7%	1%	89µM*	6%
O=C1N=C(N2CCOCC2)S/C1=C/c1ccc(-c2ccccc2Cl)o1	0	1%	1%	-13%	-2%	-16%
CN(C)c1ccc(CNC(=O)C2CCCN(S(=O)(=O)c3ccc4c(ccn4C)c3)C2)cc1 (centres undefined)	.	7%	.	-19%	.	4%
Cc1ccc(N2C(=O)c3ccccc3C2C(=O)c2ccc(O)cc2O)cc1 (centres undefined)	3	?	20µM*	?	?	?
N#CC1=C(N)N(c2ccc(Br)cc2)C2=C(C(=O)CCC2)C1c1cccnc1 (centres undefined)	-44*	0%	4%	-10%	5.6µM*	-9%
Nc1ccc(-n2nnnc2CN2CCOCC2)cc1	4	3%	8%	-3%	12%	-3%
Fc1cccc2sc(Nc3nc4cc5c(cc4s3)OCCO5)nc12	1	-5%	.	14µM*[quencher]	1%	?
Cc1ccc2c(c1)C(=O)[C@@]1(O)CCN(c3ccccc3)C1=N2	6	-5%	11%	-20%	-3%	20µM*
O=c1c2c3c(sc2nnn1Cc1ccc(Br)cc1)CCCC3	.	0%	.	-26%	.	-13%
C#CCN1C(=O)S/C(=C/C=C/c2ccc(N(C)C)cc2)C1=O	-4	?	-17%	20%	-11%	1.6µM*
Cc1nc2scc(-c3cccs3)c2c(=O)[nH]1	-1	-4%	-14%	-8%	45µM*	-10%
CC(=O)N1CCN(C(=S)c2ccc([N+](=O)[O-])cc2)CC1	2	-1%	-6%	0%	-10%	-5%
O=C(O)/C(=C/c1ccco1)NC(=O)c1ccc(Br)o1	3	.	.	.	-14%	.
Cc1noc(C)c1CSc1nnc(-c2ccccc2)n1N	1	-16%	-7%	-11%	32µM*	-17%
Cc1ccc(CNC(=O)c2cccc(Nc3nc4ccccc4n4nnnc34)c2)cc1	.	-6%	.	-25%	.	-7%
CN(C(=O)Cc1ccccc1OC(=O)c1ccccc1)c1ccccc1I	6	.	.	.	-15%	.
Nc1cccc(-n2nnnc2CN2CCOCC2)c1	-31*	11%	-5%	5%	5%	10%
CC1CCN(S(=O)(=O)c2cn(CC(=O)Nc3cccc(C(F)(F)F)c3)c(=O)c3ccccc23)CC1	.	?	.	?	.	4%
CCN(CC)c1ccc(S(=O)(=O)N2CCOCC2)cc1NC(=O)COC(=O)COc1ccccc1C	.	.	.	.	16%	.
Oc1ccc(/C=N/n2c(C3CCCCC3)n[nH]c2=S)c(O)c1	4	.	.	.	0.18µM*	.
CCn1cc(/C=N/NC(=O)c2ccc(C#N)cc2F)c2ccccc21	-32*	7%	3%	?	12%	?

Screening results: PubChem BioAssay, National Center for Advancing Translational Sciences (NCATS)
